High-throughput results: PubChem BioAssay, National Center for Advancing Translational Sciences (NCATS)
HPGD inh – blocks human HPGD enzyme activity | P15428 | purified HPGD, NADH fluorescence kinetic, PGE2 substrate | Potency, µM, for the others: top-dose activity change, negative = inhibition, most hits filed as inhibitors | actives 4.3% (n = 150,000); active = well fitted inhibition curve with a large enough effect, not every such curve was filed as active; inconclusive = small, poorly fitted or top-dose-only effect, or another doubt; inactive = no such curve, though single readings can be large or run the other way; also: potency is read from the fitted curve at half-maximal effect; % is scaled to controls: 0 for no effect and ±100 for the full control effect
Target sequence (P15428 whole entry, looked up): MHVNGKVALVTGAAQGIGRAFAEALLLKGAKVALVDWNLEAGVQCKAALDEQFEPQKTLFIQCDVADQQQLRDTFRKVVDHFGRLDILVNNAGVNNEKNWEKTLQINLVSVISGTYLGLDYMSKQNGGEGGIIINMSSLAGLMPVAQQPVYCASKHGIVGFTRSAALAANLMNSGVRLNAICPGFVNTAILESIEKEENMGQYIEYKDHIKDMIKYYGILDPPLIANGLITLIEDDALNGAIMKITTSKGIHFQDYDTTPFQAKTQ
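NADH formation kinetics: reaction with 30 uM PGE2 and 1 mM NAD+ (final), 20 nM enzyme, Tris-HCl pH 8 with Tween 20, after 15 min compound preincubation at room temperature. Fluorescence change, last versus first of five reads.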
HTT cytoprotect – cytoprotection in Huntington HTT-Q103 PC12 cell model | PC12 HTT-Q103 induced, cytoprotection, ATP luminescence, 40 h | actives 0.14% (n = 230,000) | Potency, µM (titrated, usually from 56.4 µM), inactives show cytoprotection (ATP increase), usual class: activators | AID 1471; also: potency is read from the fitted curve at half-maximal effect; % of control where 0% means no effect; nearly all actives have a fitted effect of over 45% in size
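PC12 cells with ecdysone-inducible HTT exon 1 Q103-GFP, induced with 100 nM tebufenozide and co-treated with library compounds in a dose series (1536-well, 1500 cells/well). Cytoprotection read as ATP content by ATPlite luminescence.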
PNC inhibitor – perinucleolar compartment assembly inhibition. PC3M PTB-GFP, PNC prevalence imaging, 16 h; stronger effect = lower value. activity change (PNC), negative = inhibition, % at 10 µM. actives 3.1% (n = 140,000);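 active = readout at or below -70, meaning at least 70% loss of cells showing the perinucleolar compartment, a nuclear body marking cancer cells; inconclusive = readout between -30 and a set limit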;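 also: plate controls were DMSO wells for no effect and camptothecin positive control wells for full effect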
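Read-out is percentage of cells bearing a perinucleolar compartment, from automated 20x imaging of fixed, Hoechst-stained PC3M PTB-GFP cells. Cells were seeded 4 h, then exposed 16 h to compound (23 nl of library stock) in duplicate plates.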
ALDH1A1 block – ALDH1A1 (human) enzyme inhibition; Potency, µM (doses to about 75.3 µM), inactives show at the highest dose activity, negative = inhibition, most hits filed as inhibitors; AID 1030; actives 7.3% (n = 220,000); Purified ALDH1A1, NADH fluorescence, propionaldehyde substrate; active = well fitted inhibition curve with a large enough effect, not every such curve was filed as active; inconclusive = small, poorly fitted or top-dose-only effect, or another doubt; inactive = no such curve, though single readings can be large or run the other way;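 also: potency is read from the fitted curve at half-maximal effect; plate controls were no enzyme wells and a reference inhibitor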
HTT aggregate – inhibitors of mutant huntingtin aggregate formation in PC12 cells. PC12 HttQ103-GFP aggregates, Acumen cytometry, 40 h. Potency, µM (highest dose often 46.1 µM), for inactives: top-dose activity change, negative = inhibition, actives largely listed as inhibitors. actives 1.1% (n = 220,000). AID 1688; also: potency is read from the fitted curve at half-maximal effect; % is scaled to controls: 0 for no effect and ±100 for the full control effect; nearly all actives have a fitted effect of over 60% in size
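Compounds (qHTS titration) were added to PC12 cells expressing an ecdysone-driven HTT exon 1 Q103–GFP fusion after induction with 100 nM tebufenozide. Aggregate formation was measured as GFP objects in cell lysates.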
GoLoco inh red – RGS12 GoLoco-Gai1 interaction inhibition. actives 0.44% (n = 230,000). Gai1:RGS12 GoLoco peptide FP, rhodamine, 10 min. Potency, µM (doses to about 61.6 µM), for the others: at the highest dose activity, negative = inhibition, usual class: inhibitors. P63096. AID 880; active = well fitted inhibition curve with a large enough effect, not every such curve was filed as active; inactive = no such curve, though single readings can be large or run the other way; also: potency is read from the fitted curve at half-maximal effect; % is scaled to controls: 0 for no effect and ±100 for the full control effect; nearly all actives have a fitted effect of over 30% in size
Target sequence (P63096 whole entry, looked up): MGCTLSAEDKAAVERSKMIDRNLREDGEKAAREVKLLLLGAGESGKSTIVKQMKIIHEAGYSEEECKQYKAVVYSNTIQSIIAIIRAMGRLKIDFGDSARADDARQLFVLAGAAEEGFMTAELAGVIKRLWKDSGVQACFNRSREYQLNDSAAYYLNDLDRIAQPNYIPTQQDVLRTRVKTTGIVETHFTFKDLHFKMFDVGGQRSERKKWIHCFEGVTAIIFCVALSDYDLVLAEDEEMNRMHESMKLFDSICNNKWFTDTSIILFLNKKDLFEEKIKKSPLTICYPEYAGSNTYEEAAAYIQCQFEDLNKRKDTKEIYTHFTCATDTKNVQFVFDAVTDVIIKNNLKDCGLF
Starred values were filed as active, the others as inactive; ? = inconclusive; · = not tested or not shown; [ ] = dose if it differs, or a comment. Sampled rows, rich in hits. Any-hit rate of the full collection: about 11%. Unless noted, calls follow the shape of the dose curve; as a rule, active = well fitted curve in the direction sought with a large enough effect; inconclusive = small, poorly fitted or top-dose-only effect, or another doubt; inactive = no such curve, though single readings can be large; an effect the other way counts as inactive or inconclusive.

SMILES	HPGD inh	HTT cytoprotect	PNC inhibitor	ALDH1A1 block	HTT aggregate	GoLoco inh red
Cc1ccc(-c2cc3nc(C)cc(NCc4ccco4)n3n2)cc1	?	-96.5%[10 µM]	-104.1*	?	-2.5%	8.2%
COc1cccc(C2CC(=O)Nc3cc4c(cc32)OCCO4)c1OC(C)C (configuration not stated)	-10.4%	-2.9%	12.0	10.9%	-2.8%	-8.4%
c1ccc2c(c1)OCC(c1csc3ncnc(N4CCCC4)c13)O2 (configuration not stated)	-8.2%	-9.3%	9.2	9.4%	17.8µM*	-0.3%
CC(=O)c1cccc(NC(=O)N2CCC(NC(=O)C34CC5CC(CC(C5)C3)C4)CC2)c1	·	-13.7%	·	-4.5%	-7.5%	1.9%
N#CC(=C(/N)Sc1ccccc1N)/C(C#N)=C(\N)Sc1ccccc1N	·	25.7%	·	·	·	8.6%
Cc1ccc(NC(=O)CSCC(=O)N2c3ccccc3CCc3ccccc32)cc1	-11.6%	-32.9%	4.8	3.16µM*	10.3%	3.3%
COCCNC(=O)c1cc(-c2ccccc2OC)on1	?	-42.3%	10.7	?	-6.1%	8.7%
CCCn1c(=O)[nH]c2nc(-c3ccc(S(=O)(=O)O)cc3)[nH]c2c1=O	?	-14.4%	·	?	·	8.5%
Cc1ccc(S(=O)(=O)n2c3ccccc3c3nnc(C(=O)c4ccccc4)nc32)cc1	·	-7.2%[10 µM]	·	-7.3%[13.5 µM]	·	·
COC(=O)C1=C(N)Oc2cc(C)n(C)c(=O)c2C1c1ccc(Cl)cc1 (configuration not stated)	-2.9%	23.0%[0.074 µM]	34.3	11.6%	11.2µM*	4.6%
CC(C)(C)c1ccc(C(=O)Nc2ccc(C=C(C#N)C#N)cc2)cc1	-16.1%	-22.0%[10 µM]	-134.0*	3.98µM*	15.6%	5.8%
COc1ccc(C(C)=O)cc1CSc1nc2cc(C(=O)O)ccc2c(=O)n1Cc1ccccc1	?	0.6%[10 µM]	?	20µM*	?	5.6%
CN(C)c1nc(N(C)C)nc(N2CC(=O)N(c3ccccc3)C2=N)n1	·	-23.3%	·	1.41µM*	16.3%	4.6%
NC(=O)c1ccc(-n2nnnc2Oc2ccccc2C(=O)N2CCOCC2)cc1	-7.8%	6.4%[0.074 µM]	-122.4*	12.9%	8.9%	-5.9%
COc1ccc(Cl)cc1NC(=O)CNc1ccccc1CN(C)C1CCCCC1	·	-17.1%[10 µM]	·	8.91µM*	-15.0%	3.4%
CCN1C(=O)[C@H]2[C@H]3[C@H](O)[C@H](O)C/C(=N/NC(=O)OCc4ccccc4)[C@@H]3CC[C@@H]2C1=O	·	-0.6%[10 µM]	·	13.9%[13.5 µM]	·	·
O=C(c1cnn(C(=O)COc2ccccc2F)c1)c1cc(F)ccc1O	·	-14.5%[10 µM]	·	0.398µM*	-30.7%[9.22 µM]	37.2%
COc1ccc(NC(=S)NNS(=O)(=O)c2ccc3ccccc3c2)c(OC)c1	·	23.6%[10 µM]	·	22.4µM*	0.6%[9.22 µM]	16.5%
CCOc1ccc(N2C(=O)CC(NC3CCCCNC3=O)C2=O)cc1 (configuration not stated)	-2.8%	-3.5%[1.9 µM]	?	20µM*	-9.4%	1.3%
NC(=O)C1CC(=O)N(c2ccc(OCc3ccc(Cl)cc3)cc2)C1 (configuration not stated)	·	-2.9%[10 µM]	·	2.1%	9.8%[9.22 µM]	21.6%
CCN(C(=O)CSc1nnnn1C)c1c(N)n(Cc2ccccc2)c(=O)[nH]c1=O	·	-38.7%	·	13.3%	19.4%	-6.6%
CC(=O)/C(=N/Nc1cccc(Cl)c1)N1CCOCC1	-26.7%	0.8%	?	12.6µM*	9.9%	0.5%
CC1CCN(C(=S)c2ccccc2O)CC1	6.31µM*	-3.0%	-8.7	?	-0.1%	-46.9%
Cc1ccc(Nc2nc(N)nc(CN3CCN(c4ccccc4F)CC3)n2)cc1	-10.6%	-19.4%	17.3	31.6µM*	?	7.7%
COc1ccccc1C(=O)C1CCCN(Cc2cn[nH]c2C2CCCCC2)C1 (configuration not stated)	·	0.8%[10 µM]	·	-1.5%	4.1%[9.22 µM]	8.4%
SMILES	HPGD inh	HTT cytoprotect	PNC inhibitor	ALDH1A1 block	HTT aggregate	GoLoco inh red
COc1ccc(NC(=O)c2ccc3c(SCC(=O)O)c4c(nc3c2)CCCC4)c(OC)c1	·	2.7%	·	7.94µM*	16.8%	-1.6%
COC(=O)c1ccc(C(NC(=O)OCc2ccccc2)/C(F)=C/[C@@H](C)C(=O)NC2CCCCC2)cc1 (some centres not stated)	-7.1%	-79.1%	·	-5.5%	·	3.6%
CC(C)(C)n1nnnc1C(c1cccnc1)N1CCN(C2CCCCC2)CC1 (configuration not stated)	-4.2%	11.9%[10 µM]	-83.7*	4.9%	2.8%	-4.1%
COc1cc2nncc(SCc3ccc(Cl)c(Cl)c3)c2cc1OC	-4.7%	-6.2%[10 µM]	·	-12.9%[13.5 µM]	·	4.4%[14.2 µM]
COc1ccc(-n2c(=O)c(-c3ccc(F)cc3)nc3cnc(OC)nc32)cc1	-1.2%	-0.7%	·	-2.2%	·	0.5%
O=C(CSc1nc2ccccc2c(=O)n1-c1ccccc1)N/N=C/C=C/c1ccccc1[N+](=O)[O-]	·	-15.2%	·	2.82µM*	-0.3%	14.9%
COc1ccc(NC(=O)N2CC[C@@]3(CCCN(S(C)(=O)=O)C3)C2)cc1	-5.3%	?	·	-6.2%	·	5.4%
COc1ccc2cc(C(=O)CCC(=O)O)ccc2c1	?	-5.7%[10 µM]	·	?	·	2.9%[14.2 µM]
C[C@@](O)(CNS(=O)(=O)c1ccccc1)c1ccccc1	-2.7%	4.9%[10 µM]	·	-2.7%[13.5 µM]	·	0.0%[14.2 µM]
CCCOC(=O)CCCCCCCCC(O)CN1CCCCC1 (configuration not stated)	·	-1.6%	·	17.8µM*	-12.4%	-3.0%
CCc1c(C)sc(NC(=O)c2ccco2)c1C(=O)N1CCOCC1	?	17.7%	9.5	22.4µM*	-9.4%	-6.0%
O=C1/C(=C/c2cccnc2)CCc2c1[nH]c1ccccc21	·	-17.0%	·	?	?	22.9%
CC(C)(C)C1CCC(C(=O)OCC(=O)Nc2ccc3[nH]c(=O)[nH]c3c2)CC1 (configuration not stated)	·	-40.4%	·	7.9%	19.8%	18.4%
CN1CCN(CCCNC(=O)C2CC(=O)N(C3CCCCC3)C2)CC1 (configuration not stated)	-0.1%	-15.0%[0.074 µM]	?	0.4%	-15.1%	1.5%
Cn1c(Cc2ccccc2)nnc1SCC(=O)c1ccc(Br)s1	28.2µM*	24.2%[10 µM]	-29.7	14.1µM*	26.7%	1.9%
O=C(CN1CCCC1)Nc1ccc(F)cc1	·	2.8%[10 µM]	·	25.1µM*	26.7%[9.22 µM]	3.5%
CC1Cn2c(CCc3ccccc3)nnc2S1 (configuration not stated)	28.2µM*	9.3%	29.4	?	-21.4%	-9.9%
